Laboratory results reported in PubChem BioAssay (EPA / NIEHS).
Records with an inconclusive call do not appear. Calls of active or inactive are those of the source. Rule for the calls: active = hit-call score of the fitted dose curve at least 0.9, where 1 is the maximum; inconclusive = response in the unintended direction; inactive = score below 0.9.

Experiments:
[1] = target: Nuclear receptor subfamily 1 group I member 2 (Homo sapiens) (UniProt O75469); assay: ATG_PXR_TRANS: Attagene TRANS-FACTORIAL HepG2 Assay for human Pregnane X Receptor (PXR) (AID 2283008)
Chain of Nuclear receptor subfamily 1 group I member 2 (Homo sapiens) (O75469 whole entry, looked up, the tested form may be a part): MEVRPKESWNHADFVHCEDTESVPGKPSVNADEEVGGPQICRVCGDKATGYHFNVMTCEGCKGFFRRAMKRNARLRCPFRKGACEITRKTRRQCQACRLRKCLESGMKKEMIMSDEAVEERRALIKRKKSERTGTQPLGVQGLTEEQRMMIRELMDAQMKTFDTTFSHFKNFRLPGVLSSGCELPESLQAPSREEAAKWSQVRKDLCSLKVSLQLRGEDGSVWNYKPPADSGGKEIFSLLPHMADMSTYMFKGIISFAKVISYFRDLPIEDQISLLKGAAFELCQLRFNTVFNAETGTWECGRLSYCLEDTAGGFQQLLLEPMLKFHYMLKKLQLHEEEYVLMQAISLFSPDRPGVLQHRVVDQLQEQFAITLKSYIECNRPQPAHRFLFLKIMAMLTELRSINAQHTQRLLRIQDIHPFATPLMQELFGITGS
Procedure, shortened: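 Measures mRNA induction of a GAL4-UAS-driven reporter in human HepG2 cells transiently expressing PXR fused to Gal4, following 24 h treatment. DMSO served as negative control and baseline.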

[2] = target: human Retinoic Acid Receptor gamma (RARg), RARG (gene 5916) (UniProt P13631); assay: ATG_RARg_TRANS: Attagene TRANS-FACTORIAL HepG2 Assay for human Retinoic Acid Receptor gamma (RARg) (AID 2283009)
Chain of human Retinoic Acid Receptor gamma (RARg), RARG (gene 5916) (P13631 whole entry, looked up, the tested form may be a part): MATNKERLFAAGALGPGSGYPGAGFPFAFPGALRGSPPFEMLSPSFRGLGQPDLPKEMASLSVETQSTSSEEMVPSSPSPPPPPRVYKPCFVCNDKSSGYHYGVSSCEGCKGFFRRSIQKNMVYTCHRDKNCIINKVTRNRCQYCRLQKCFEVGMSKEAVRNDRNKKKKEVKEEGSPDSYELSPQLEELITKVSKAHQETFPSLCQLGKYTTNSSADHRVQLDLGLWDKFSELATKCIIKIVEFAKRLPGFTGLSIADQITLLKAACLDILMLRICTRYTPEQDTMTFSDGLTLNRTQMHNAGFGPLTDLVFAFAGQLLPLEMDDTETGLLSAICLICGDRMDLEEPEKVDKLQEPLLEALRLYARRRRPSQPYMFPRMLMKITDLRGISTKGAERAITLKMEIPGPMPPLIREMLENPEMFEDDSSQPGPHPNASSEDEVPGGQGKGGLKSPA
Procedure, shortened: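 HepG2 transiently transfected with GAL4-UAS reporter units and chimeric NR-Gal4 constructs; 24 h compound exposure. Reporter mRNA quantified by RT-PCR, FAM labeling, HpaI digestion and capillary electrophoresis; gain-of-signal versus DMSO.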

[3] = target: Retinoic acid receptor RXR-alpha (Homo sapiens) (UniProt P19793); assay: ATG_RXRa_TRANS: Attagene TRANS-FACTORIAL HepG2 Assay for human Retinoid X Receptor alpha (RXRa) (AID 2283012)
Chain of Retinoic acid receptor RXR-alpha (Homo sapiens) (P19793 whole entry, looked up, the tested form may be a part): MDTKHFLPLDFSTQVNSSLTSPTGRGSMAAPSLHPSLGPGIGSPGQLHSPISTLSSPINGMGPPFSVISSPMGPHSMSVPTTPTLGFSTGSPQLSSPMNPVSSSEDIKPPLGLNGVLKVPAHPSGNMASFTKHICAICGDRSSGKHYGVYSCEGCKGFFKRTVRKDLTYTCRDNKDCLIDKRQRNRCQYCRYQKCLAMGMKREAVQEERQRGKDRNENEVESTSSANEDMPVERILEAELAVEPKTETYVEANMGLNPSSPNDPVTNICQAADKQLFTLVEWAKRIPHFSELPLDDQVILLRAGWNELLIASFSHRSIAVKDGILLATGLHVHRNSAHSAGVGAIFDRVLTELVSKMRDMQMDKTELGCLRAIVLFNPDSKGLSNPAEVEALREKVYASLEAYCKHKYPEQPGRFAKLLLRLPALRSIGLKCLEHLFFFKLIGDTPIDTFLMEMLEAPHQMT
Procedure, shortened: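 HepG2 cells transiently transfected with GAL4-UAS reporter units and chimeric RXRa-Gal4 protein, treated 24 h. Reporter mRNA measured by RT-PCR, fluorescent labelling, HpaI digestion and capillary electrophoresis. Induction fitted against DMSO.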

[4] = target: human Thyroid Receptor alpha (THRa1), THRA (gene 7067) (UniProt P10827); assay: ATG_THRa1_TRANS: Attagene TRANS-FACTORIAL HepG2 Assay for human Thyroid Receptor alpha (THRa1) (AID 2283014)
Chain of human Thyroid Receptor alpha (THRa1), THRA (gene 7067) (P10827 whole entry, looked up, the tested form may be a part): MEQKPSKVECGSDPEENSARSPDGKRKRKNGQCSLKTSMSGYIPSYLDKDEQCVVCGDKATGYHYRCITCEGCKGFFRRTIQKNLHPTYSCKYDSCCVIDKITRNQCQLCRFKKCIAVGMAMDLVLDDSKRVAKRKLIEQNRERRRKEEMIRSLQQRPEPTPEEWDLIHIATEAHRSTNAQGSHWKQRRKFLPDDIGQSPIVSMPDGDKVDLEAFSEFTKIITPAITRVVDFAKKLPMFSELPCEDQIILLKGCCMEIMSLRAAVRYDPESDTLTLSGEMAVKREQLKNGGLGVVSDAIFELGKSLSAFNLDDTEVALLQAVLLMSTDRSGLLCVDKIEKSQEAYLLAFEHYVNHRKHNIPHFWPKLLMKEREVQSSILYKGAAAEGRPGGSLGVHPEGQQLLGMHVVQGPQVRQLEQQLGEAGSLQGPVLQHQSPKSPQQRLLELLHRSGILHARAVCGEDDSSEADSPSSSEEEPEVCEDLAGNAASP
Procedure, shortened: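 HepG2 cells transiently transfected with multiplexed GAL4-UAS reporter units for exogenous chimeric THRa1-Gal4; reporter mRNA measured 24 h after dosing by RT-PCR, 6-FAM labelling, HpaI digestion and capillary electrophoresis. Gain-of-signal fitted versus DMSO baseline.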

[5] = target: Peroxisome proliferator-activated receptor gamma (Homo sapiens) (UniProt P37231); assay: ATG_PPARg_TRANS: Attagene TRANS-FACTORIAL HepG2 Assay for human Peroxisome Proliferator-activated Receptor-gamma (PPARg) (AID 2283007)
Chain of Peroxisome proliferator-activated receptor gamma (Homo sapiens) (P37231 whole entry, looked up, the tested form may be a part): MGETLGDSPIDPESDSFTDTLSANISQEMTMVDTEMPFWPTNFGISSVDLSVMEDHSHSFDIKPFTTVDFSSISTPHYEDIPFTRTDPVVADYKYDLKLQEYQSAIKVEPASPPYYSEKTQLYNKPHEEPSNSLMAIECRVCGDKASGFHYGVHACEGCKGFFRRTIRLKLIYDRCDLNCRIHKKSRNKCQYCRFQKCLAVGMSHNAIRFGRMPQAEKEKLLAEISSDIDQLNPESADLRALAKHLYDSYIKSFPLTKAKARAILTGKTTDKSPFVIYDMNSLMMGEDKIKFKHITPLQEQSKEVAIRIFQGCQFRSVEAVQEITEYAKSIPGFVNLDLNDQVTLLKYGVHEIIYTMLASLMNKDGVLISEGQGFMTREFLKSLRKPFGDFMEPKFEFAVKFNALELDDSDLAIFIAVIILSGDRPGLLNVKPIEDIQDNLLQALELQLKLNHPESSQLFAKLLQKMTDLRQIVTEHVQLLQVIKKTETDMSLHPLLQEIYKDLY
Procedure, shortened: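 Endpoint reflects upward reporter mRNA change versus DMSO controls. Setup: transiently transfected HepG2, GAL4-UAS reporters driven by chimeric NR-Gal4, 24 h incubation, RT-PCR with capillary electrophoresis read-out.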

[6] = target: human RAR-related Orphan Receptor beta (RORb), RORB (gene 6096) (UniProt Q92753); assay: ATG_RORb_TRANS: Attagene TRANS-FACTORIAL HepG2 Assay for human RAR-related Orphan Receptor beta (RORb) (AID 2283010)
Chain of human RAR-related Orphan Receptor beta (RORb), RORB (gene 6096) (Q92753 whole entry, looked up, the tested form may be a part): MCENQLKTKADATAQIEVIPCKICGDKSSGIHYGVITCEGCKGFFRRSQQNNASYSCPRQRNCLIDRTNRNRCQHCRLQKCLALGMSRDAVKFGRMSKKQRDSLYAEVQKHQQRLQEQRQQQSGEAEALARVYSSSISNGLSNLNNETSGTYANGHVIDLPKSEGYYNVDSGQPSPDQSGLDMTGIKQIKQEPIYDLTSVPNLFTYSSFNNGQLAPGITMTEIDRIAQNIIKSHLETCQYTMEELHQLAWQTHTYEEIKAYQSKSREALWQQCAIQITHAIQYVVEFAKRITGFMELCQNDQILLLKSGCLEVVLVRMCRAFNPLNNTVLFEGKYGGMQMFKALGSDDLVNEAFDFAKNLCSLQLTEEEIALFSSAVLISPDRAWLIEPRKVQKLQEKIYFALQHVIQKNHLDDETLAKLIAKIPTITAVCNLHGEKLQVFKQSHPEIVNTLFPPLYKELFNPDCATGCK
Procedure, shortened: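 HepG2 cells transiently transfected with GAL4-UAS reporter units expressing chimeric NR-Gal4 protein; reporter mRNA measured 24 h after dosing by RT-PCR, 6-FAM labelling and capillary electrophoresis. Gain-of-signal fitted relative to DMSO baseline.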

[7] = target: human Retinoid X Receptor beta (RXRb), RXRB (gene 6257) (UniProt P28702); assay: ATG_RXRb_TRANS: Attagene TRANS-FACTORIAL HepG2 Assay for human Retinoid X Receptor beta (RXRb) (AID 2283013)
Chain of human Retinoid X Receptor beta (RXRb), RXRB (gene 6257) (P28702 whole entry, looked up, the tested form may be a part): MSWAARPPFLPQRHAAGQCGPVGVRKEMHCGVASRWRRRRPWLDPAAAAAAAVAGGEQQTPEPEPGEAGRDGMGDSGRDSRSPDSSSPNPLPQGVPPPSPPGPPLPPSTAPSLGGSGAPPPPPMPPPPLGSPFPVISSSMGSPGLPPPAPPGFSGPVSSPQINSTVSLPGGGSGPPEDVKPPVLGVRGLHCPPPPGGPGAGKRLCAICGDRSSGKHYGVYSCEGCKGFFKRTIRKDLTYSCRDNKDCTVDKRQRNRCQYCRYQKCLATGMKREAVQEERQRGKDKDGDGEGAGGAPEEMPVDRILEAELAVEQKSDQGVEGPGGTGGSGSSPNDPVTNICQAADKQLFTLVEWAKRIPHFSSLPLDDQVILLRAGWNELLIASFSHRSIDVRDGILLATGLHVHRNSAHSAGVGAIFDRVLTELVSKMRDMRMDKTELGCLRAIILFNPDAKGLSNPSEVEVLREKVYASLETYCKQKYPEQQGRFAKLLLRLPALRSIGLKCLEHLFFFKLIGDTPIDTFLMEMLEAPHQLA
Procedure, shortened: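 HepG2 cells were transiently transfected with multiplexed GAL4-UAS reporters and a chimeric RXRb-Gal4 construct, then exposed for 24 h. Reporter mRNA was quantified by RT-PCR, FAM labeling, HpaI digestion and capillary electrophoresis; gain of signal was scored against DMSO.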

[8] = target: human RAR-related Orphan Receptor gamma (RORg), RORC (gene 6097) (UniProt P51449); assay: ATG_RORg_TRANS: Attagene TRANS-FACTORIAL HepG2 Assay for human RAR-related Orphan Receptor gamma (RORg) (AID 2283011)
Chain of human RAR-related Orphan Receptor gamma (RORg), RORC (gene 6097) (P51449 whole entry, looked up, the tested form may be a part): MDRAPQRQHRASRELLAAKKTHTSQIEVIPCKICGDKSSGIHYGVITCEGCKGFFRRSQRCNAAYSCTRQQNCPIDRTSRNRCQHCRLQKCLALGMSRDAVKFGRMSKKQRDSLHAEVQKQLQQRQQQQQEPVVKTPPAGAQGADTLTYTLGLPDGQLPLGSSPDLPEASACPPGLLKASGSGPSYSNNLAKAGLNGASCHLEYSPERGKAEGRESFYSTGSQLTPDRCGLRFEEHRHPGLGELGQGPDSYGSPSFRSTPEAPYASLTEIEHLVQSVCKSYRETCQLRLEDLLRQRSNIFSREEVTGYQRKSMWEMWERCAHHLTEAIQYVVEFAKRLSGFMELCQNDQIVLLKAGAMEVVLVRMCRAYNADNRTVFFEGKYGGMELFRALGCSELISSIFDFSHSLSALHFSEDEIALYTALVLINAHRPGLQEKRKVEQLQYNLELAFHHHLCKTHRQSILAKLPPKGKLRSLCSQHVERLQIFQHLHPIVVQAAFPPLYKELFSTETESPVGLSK
Procedure, shortened: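 Readout: reporter transcript induction (RT-PCR, fluorescent primer extension, capillary electrophoresis) after 24 h compound exposure of transiently transfected HepG2 cells carrying a RORg-Gal4 chimera and GAL4-UAS reporters; DMSO served as baseline, with increasing signal fitted.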

[9] = target: Retinoic acid receptor alpha (Homo sapiens) (UniProt P10276); assay: ATG_RARa_TRANS: Attagene TRANS-FACTORIAL HepG2 Assay for human Retinoic Acid Receptor alpha (RARa) (AID 2283005)
Chain of Retinoic acid receptor alpha (Homo sapiens) (P10276 whole entry, looked up, the tested form may be a part): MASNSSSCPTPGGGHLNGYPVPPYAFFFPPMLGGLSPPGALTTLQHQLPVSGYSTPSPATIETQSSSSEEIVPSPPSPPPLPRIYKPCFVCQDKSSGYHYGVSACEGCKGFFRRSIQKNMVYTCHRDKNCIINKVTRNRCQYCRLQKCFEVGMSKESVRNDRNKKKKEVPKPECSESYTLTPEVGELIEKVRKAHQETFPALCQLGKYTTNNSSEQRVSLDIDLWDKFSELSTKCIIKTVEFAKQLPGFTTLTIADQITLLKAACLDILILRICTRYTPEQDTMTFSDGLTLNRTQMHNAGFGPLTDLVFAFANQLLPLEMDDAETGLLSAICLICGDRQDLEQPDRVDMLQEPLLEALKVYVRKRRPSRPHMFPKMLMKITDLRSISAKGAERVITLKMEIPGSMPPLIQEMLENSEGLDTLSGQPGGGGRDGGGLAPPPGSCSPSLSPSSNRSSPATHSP
Procedure, shortened: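 Reporter transcripts, measured by RT-PCR with fluorescent labeling and capillary electrophoresis after 24 h dosing, reflect activity of an exogenous human RARa–GAL4 fusion in transiently transfected HepG2. Fitted for increase relative to DMSO.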

Measured: AC50

OCCOCCN1CCN(C2=Nc3ccccc3Sc3ccccc32)CC1
active: [1] 5.77 µM
inactive: [2] | [3] | [4]

C#CC(C)N(C)C(=O)Nc1ccc(Cl)cc1 (centres undefined)
inactive: [5] | [2] | [6] | [7] | [4]

CCCCC(CC)(CO)CO
inactive: [5] | [1] | [3]

CC(=O)NCCO
inactive: [1] | [2] | [6] | [3] | [7]

CC1(C)O[C@@H]2[C@@H](CO[C@@]3(COS(N)(=O)=O)OC(C)(C)O[C@@H]23)O1
inactive: [5] | [1] | [4]

CC(C)(C)c1ccc(C(=O)O)cc1
inactive: [5] | [1] | [7]

O=CCc1ccccc1
inactive: [2] | [6] | [8] | [7]
active: [5] 22.9 µM | [1] 13.1 µM

COc1cccc(OC)c1O
inactive: [1]

Cc1ccc(N)c(S(=O)(=O)O)c1
inactive: [5] | [1] | [8] | [3]

CCCCCCCCN1CCCC1=O
inactive: [5] | [2] | [3] | [4]

CCCCCC(C)=O
inactive: [5] | [1] | [8] | [7]

O=P(O)(O)O
inactive: [6] | [8] | [7]

CN(C)CCOc1ccc(/C(=C(/CCCl)c2ccccc2)c2ccccc2)cc1
inactive: [1] | [2] | [3] | [7] | [4]

CCOC(=O)C1OC1c1ccccc1 (centres undefined)
inactive: [5] | [1] | [8]

O=[N+]([O-])c1cccc(Cl)c1
inactive: [2]

CC(C)=CCCC(C)CCOC=O (centres undefined)
inactive: [5] | [1] | [3] | [7] | [4]

c1ccc(CN(Cc2ccccc2)Cc2ccccc2)cc1
active: [7] 13.1 µM
inactive: [5] | [1] | [2] | [3]

Nc1ccc2c(O)cc(S(=O)(=O)O)cc2c1
not listed: [3] | [4] | [9]
inactive: all other assays above

CCCC(=O)c1ccccc1
not listed: [2] | [7] | [9]
inactive: all other assays above

CC1=CC[C@@]23C[C@@H]1C(C)(C)[C@@H]2CC[C@H]3C
active: [7] 58.9 µM
inactive: [5] | [1] | [6] | [8] | [3]

C=Cc1ccc(C)cc1
inactive: [5] | [1] | [8] | [7] | [4]

CCCC(=O)OCCc1ccccc1
inactive: [1] | [6] | [8]

C=C[Si]1(C)O[Si](C)(C=C)O[Si](C)(C=C)O[Si](C)(C=C)O1 (centres undefined)
inactive: [5]
active: [7] 8 µM

OC[C@H]1O[C@@H]2O[C@H]3[C@H](O)[C@@H](O)[C@@H](O[C@H]4[C@H](O)[C@@H](O)[C@@H](O[C@H]5[C@H](O)[C@@H](O)[C@@H](O[C@H]6[C@H](O)[C@@H](O)[C@@H](O[C@H]7[C@H](O)[C@@H](O)[C@@H](O[C@H]8[C@H](O)[C@@H](O)[C@@H](O[C@H]9[C@H](O)[C@@H](O)[C@@H](O[C@H]1[C@H](O)[C@H]2O)O[C@@H]9CO)O[C@@H]8CO)O[C@@H]7CO)O[C@@H]6CO)O[C@@H]5CO)O[C@@H]4CO)O[C@@H]3CO
inactive: [5] | [6] | [8]

Cc1ccc(-c2ccccc2)cc1
inactive: [6] | [3] | [7]

O=C(O)COCC(=O)O
inactive: [9] | [1] | [6] | [4]

C1CCCCC1
inactive: [1] | [6] | [8] | [7]

Nc1ccn([C@H]2CS[C@@H](CO)O2)c(=O)n1
inactive: [2] | [8] | [4]

O=C(O)CCCCCCCCC(=O)O
inactive: [3]

CCCC(=O)C(CC)Sc1ccoc1C (centres undefined)
inactive: [3] | [4]
active: [5] 33.6 µM | [1] 9.72 µM
